Measured values as given in the supplement of paper PMC10849652.
The full data set covers some 7,900 targets. This sample favours those with a hit. About 0.6% of all pairs of compound and target were hits. Unmarked numbers belong to inactive results.

Assays:
Test in all cases: log2 fold change, soluble protein after heating vs DMSO (PISA); higher = thermal stabilisation; K562 cells, 10 uM, 30 min; active = over 0.2 and 3.5 SD of the protein, either way, in both replicates (recomputed)
erlotinib = compound: C#Cc1cccc(Nc2ncnc3cc(OCCOC)c(OCCOC)cc23)c1 [erlotinib]
In short: (§1)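 Soluble protein was quantified by TMTpro 16plex LC-MS/MS after channel sums were equalised. It was obtained as the supernatant after 21,000xg for 90 min from pooled aliquots of K562 cells (2×10^6 cells/mL, 10 μM compound, 30 min) heated for 3 min across 48°C-58°C and extracted in PBS with 0.5% NP-40 at 4°C. Thermal stability values are relative to control samples and come from duplicates. They are given as log2 fold changes.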

[1] = compound: C/C(=N\NC(=O)C1=CC(=CC=C1)S(=O)(=O)N2CCOCC2)/C3=C(C=CC(=C3)Cl)O
In short: as §1

[2] = compound: C1=CC(=C(C=C1Cl)C2=NC3=NC=CN=C3C(=N2)NC4=CC=NC=C4)F
In short: as §1

[3] = compound: C1=CC(=CC=C1C2=NC3=C(N2)C=C(C=C3)C(=O)N)OC4=CC=C(C=C4)Cl
In short: as §1

[4] = compound: C1=CC2=C(C=CC(=C2)/C=C\3/C(=O)NC(=NCC4=CC=CS4)S3)N=C1
In short: as §1

[5] = compound: C1=CC2=NC=CN=C2C=C1/C=C/3\C(=O)NC(=O)S3
In short: as §1

[6] = compound: C1=CC=C(C=C1)C2=NC(=C(N2)C3=CC=NC=C3)C4=CC(=C(C=C4)Cl)O
In short: as §1

[7] = compound: C1=CC=C2C(=C1)C3=NNC4=CC=CC(=C43)C2=O
In short: as §1

[8] = compound: C1CCN(C1)C(=O)NC2=CC=CC(=C2)NC3=NC=C(C(=N3)NCCC4=CN=CN4)Br
In short: as §1

[9] = compound: C1CN(CCC1(CC2=CC=C(C=C2)Cl)N)C3=NC=NC4=C3C=CN4
In short: as §1

Chain of UniProt O75582 (O75582 whole entry, looked up): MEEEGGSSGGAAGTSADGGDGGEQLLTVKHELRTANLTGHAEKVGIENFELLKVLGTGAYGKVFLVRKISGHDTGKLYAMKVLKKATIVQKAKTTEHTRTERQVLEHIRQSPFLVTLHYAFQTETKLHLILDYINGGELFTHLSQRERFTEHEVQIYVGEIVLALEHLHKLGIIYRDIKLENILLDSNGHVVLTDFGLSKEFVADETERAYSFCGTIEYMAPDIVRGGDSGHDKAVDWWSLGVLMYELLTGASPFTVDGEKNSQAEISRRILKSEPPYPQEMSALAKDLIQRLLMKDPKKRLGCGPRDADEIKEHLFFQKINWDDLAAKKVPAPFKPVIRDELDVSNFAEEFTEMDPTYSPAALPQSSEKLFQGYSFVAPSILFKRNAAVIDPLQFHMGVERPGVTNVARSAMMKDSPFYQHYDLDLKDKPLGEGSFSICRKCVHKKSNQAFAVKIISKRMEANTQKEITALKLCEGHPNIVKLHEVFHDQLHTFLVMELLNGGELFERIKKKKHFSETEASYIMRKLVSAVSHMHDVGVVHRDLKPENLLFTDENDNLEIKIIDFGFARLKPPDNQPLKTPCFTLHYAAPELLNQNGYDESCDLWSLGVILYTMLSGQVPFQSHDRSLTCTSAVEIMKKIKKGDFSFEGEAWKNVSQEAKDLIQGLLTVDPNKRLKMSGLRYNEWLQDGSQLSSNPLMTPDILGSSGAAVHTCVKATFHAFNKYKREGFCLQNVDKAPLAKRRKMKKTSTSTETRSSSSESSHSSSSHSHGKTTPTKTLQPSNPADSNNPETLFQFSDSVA
Chain of UniProt Q9BWJ5 (Q9BWJ5 whole entry, looked up): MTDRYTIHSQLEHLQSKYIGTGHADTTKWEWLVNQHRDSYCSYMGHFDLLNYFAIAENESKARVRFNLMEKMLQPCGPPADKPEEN
Chain of UniProt Q5VTB9 (Q5VTB9 whole entry, looked up): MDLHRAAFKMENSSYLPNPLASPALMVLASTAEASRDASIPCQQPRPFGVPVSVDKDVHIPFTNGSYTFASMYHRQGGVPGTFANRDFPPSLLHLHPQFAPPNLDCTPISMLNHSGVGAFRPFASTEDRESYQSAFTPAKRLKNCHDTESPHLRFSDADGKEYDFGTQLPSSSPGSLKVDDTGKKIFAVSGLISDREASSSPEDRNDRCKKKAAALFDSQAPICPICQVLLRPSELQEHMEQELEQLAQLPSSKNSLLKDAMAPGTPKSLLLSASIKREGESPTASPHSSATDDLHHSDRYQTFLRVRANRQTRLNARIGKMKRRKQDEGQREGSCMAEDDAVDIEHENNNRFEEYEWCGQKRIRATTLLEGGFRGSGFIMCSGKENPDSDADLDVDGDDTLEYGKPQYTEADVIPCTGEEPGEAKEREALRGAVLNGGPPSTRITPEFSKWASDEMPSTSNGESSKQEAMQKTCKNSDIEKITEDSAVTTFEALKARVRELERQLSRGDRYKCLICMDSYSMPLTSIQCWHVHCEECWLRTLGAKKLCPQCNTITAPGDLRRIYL
Chain of UniProt A1X283 (A1X283 whole entry, looked up): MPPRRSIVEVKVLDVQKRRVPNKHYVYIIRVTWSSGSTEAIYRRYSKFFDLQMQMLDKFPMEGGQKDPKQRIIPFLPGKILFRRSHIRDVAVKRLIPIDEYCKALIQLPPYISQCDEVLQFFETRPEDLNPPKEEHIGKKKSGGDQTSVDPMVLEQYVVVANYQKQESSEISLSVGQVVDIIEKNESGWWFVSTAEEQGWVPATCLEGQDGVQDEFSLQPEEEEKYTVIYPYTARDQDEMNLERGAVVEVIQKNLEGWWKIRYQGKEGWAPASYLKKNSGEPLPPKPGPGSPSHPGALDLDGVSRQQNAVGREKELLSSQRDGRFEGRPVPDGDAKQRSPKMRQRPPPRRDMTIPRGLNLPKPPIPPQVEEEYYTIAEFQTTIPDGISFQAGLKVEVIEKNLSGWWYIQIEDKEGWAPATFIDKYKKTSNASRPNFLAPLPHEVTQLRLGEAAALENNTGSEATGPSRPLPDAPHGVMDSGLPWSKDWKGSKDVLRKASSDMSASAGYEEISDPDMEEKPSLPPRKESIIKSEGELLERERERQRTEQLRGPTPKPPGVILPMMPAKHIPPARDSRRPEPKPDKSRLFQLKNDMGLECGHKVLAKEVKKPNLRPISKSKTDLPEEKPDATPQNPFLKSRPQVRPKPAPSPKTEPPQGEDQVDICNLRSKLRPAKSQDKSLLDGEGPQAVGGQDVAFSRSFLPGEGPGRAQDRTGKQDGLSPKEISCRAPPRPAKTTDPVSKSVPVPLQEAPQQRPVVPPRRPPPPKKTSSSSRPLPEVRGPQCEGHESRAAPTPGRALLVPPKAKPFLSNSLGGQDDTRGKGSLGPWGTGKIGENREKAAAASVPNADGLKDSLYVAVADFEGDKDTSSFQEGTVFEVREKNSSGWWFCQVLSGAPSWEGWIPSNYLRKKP
Chain of UniProt A6NEQ0 (A6NEQ0 whole entry, looked up): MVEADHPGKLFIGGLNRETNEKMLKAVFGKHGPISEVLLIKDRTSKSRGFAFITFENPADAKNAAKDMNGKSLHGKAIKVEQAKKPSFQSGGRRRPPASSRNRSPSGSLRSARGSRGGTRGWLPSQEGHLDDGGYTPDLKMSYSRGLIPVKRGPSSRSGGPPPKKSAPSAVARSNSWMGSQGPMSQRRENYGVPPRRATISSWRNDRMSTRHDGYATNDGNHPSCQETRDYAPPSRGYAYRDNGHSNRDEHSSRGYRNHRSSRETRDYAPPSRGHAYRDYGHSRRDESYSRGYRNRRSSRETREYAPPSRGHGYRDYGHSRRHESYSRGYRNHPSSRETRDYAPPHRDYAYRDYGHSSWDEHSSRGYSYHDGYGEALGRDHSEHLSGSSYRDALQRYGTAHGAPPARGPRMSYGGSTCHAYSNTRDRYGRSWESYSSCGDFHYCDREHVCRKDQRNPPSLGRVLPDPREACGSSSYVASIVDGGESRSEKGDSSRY
Chain of UniProt P06400 (P06400 whole entry, looked up): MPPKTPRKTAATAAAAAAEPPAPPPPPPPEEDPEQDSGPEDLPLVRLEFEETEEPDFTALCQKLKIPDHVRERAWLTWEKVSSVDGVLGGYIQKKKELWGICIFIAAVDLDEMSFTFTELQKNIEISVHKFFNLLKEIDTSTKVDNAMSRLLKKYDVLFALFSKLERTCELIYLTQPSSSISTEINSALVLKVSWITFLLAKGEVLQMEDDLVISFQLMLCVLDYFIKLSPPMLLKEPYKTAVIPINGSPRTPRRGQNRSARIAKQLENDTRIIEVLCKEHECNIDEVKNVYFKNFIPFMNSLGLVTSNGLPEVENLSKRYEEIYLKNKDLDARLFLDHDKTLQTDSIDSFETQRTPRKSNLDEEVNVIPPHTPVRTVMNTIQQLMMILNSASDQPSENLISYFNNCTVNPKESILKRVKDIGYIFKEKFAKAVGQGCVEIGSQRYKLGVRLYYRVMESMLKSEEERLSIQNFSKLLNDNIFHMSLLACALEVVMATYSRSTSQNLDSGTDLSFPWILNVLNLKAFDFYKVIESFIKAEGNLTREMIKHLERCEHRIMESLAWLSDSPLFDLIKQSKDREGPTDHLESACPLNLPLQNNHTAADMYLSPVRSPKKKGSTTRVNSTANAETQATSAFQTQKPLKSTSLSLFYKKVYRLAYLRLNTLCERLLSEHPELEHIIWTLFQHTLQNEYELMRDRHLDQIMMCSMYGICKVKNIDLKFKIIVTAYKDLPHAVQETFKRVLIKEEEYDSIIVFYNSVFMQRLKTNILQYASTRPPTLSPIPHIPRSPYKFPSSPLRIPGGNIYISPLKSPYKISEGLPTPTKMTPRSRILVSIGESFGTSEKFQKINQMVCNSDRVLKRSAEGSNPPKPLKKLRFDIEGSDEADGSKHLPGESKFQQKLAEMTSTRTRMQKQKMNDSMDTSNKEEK
Chain of UniProt Q9UPN6 (Q9UPN6 whole entry, looked up): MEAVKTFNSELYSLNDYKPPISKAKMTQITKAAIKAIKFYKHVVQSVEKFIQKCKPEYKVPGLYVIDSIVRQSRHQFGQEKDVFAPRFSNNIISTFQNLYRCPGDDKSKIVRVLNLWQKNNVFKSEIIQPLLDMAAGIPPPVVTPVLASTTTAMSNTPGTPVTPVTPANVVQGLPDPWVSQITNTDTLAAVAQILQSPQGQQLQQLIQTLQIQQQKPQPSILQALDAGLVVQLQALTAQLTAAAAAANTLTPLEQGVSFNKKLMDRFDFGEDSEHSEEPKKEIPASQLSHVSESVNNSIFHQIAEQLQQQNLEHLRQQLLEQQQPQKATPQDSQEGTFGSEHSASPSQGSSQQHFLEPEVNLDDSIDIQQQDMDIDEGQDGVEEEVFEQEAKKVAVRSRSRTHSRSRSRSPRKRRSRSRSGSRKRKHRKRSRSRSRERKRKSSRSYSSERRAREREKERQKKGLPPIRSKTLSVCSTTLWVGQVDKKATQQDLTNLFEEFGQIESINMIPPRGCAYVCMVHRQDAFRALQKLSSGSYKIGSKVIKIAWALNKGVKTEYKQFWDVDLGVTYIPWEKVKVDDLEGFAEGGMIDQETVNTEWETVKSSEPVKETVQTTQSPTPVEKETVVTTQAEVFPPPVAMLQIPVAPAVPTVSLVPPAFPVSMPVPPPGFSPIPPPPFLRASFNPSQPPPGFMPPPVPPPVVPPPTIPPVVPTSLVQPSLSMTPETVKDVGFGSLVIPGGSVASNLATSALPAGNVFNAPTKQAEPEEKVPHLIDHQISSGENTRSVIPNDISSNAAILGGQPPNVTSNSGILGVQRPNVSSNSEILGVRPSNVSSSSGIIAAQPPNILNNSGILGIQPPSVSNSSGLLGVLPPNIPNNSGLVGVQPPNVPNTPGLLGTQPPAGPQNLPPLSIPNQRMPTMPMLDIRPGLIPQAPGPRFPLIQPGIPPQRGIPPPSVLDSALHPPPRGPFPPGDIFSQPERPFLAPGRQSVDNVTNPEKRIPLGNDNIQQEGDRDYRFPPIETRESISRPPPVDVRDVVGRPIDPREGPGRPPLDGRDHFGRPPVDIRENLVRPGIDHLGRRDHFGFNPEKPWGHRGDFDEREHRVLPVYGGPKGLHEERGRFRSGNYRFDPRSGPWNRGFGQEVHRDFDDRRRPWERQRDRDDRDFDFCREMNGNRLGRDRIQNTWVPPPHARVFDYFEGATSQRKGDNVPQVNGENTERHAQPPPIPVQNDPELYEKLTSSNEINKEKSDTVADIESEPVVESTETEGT

Target | log2 fold change (erlotinib) | log2 fold change [1] | log2 fold change [2] | log2 fold change [3] | log2 fold change [4] | log2 fold change [5] | log2 fold change [6] | log2 fold change [7] | log2 fold change [8] | log2 fold change [9]
RARS2 (UniProt Q5T160) | 0.009 | 0.057 | 0.063 | 0.029 | 0.015 | 0.014 | 0.056 | 0 | 0.022 | 0.038
RUFY1 (UniProt Q96T51) | 0.01 | 0.094 | -0.046 | -0.018 | 0.022 | 0.034 | -0.027 | 0 | 0.031 | -0.084
RSL1D1 (UniProt O76021) | -0.115 | -0.156 | -0.504 | 0.073 | -0.054 | 0.057 | -0.141 | -0.086 | 0.016 | -0.193
RAD50 isoform 2 (UniProt Q92878) | 0.02 | 0.034 | 0.076 | 0.001 | 0.029 | 0 | 0.02 | 0.015 | -0.034 | 0.029
SKP1 (UniProt P63208) | -0.003 | -0.036 | 0.05 | -0.011 | -0.048 | 0.045 | 0.047 | 0.009 | -0.006 | 0.03
RABGGTA (UniProt Q92696) | 0.068 | 0.018 | 0.065 | 0.001 | 0.063 | 0.025 | 0.036 | 0.043 | 0.005 | 0.122
RB1 (UniProt P06400) | -0.007 | 0.041 | 0.012 | 0.016 | 0.124 | 0.04 | 0.034 | -0.114 | -0.065 | -0.02
SLBP (UniProt Q14493) | 0.006 | 0.03 | -0.058 | 0.019 | -0.111 | 0.035 | 0.005 | 0.008 | 0.008 | -0.039
RBM25 (UniProt P49756) | 0.142 | -0.037 | -0.039 | -0.025 | -0.014 | 0.055 | -0.012 | -0.008 | -0.076 | -0.137
SHROOM2 (UniProt Q13796) | 0.266 | -1.03 (active) | 0.095 | -0.361 | 0.069 | -0.021 | – | 0.013 | -0.027 | 0.303
REEP4 (UniProt Q9H6H4) | -0.024 | 0.027 | -0.049 | 0.026 | -0.018 | 0.005 | 0.063 | -0.04 | 0.047 | -0.081
SH3PXD2B (UniProt A1X283) | 0 | -0.036 | -0.013 | -0.153 | 0.04 | -0.012 | – | 0.04 | -0.034 | 0.132
SEC24A (UniProt O95486) | 0.084 | 0.097 | 0.031 | -0.018 | 0.033 | -0.022 | 0.036 | 0.022 | -0.026 | 0.011
RSRC2 (UniProt Q7L4I2) | 0.023 | -0.01 | -0.009 | -0.012 | -0.05 | 0.018 | 0.019 | -0.032 | 0 | 0.012
SHCBP1 (UniProt Q8NEM2) | -0.013 | -0.029 | -0.027 | 0.018 | 0.137 | 0.028 | -0.104 | 0.054 | 0.127 | -0.128
SCO2 (UniProt O43819) | 0.092 | 0.012 | 0.055 | 0.048 | 0.243 | -0.054 | 0.017 | 0.163 | -0.042 | 0.101
RRS1 (UniProt Q15050) | -0.099 | -0.205 | -0.536 | -0.003 | -0.095 | 0.004 | -0.18 | -0.018 | 0.162 | -0.219
SCAF8 isoform 2 (UniProt Q9UPN6) | 0.203 | 0.051 | 0.048 | 0.034 | 0.124 | -0.028 | 0.298 | 0.069 | -0.031 | -0.036
SLC12A5 (UniProt Q9H2X9) | 0.036 | 0.054 | -0.49 (active) | 0.034 | 0.098 | -0.021 | – | -0.138 | 0.038 | 0.103
SLC1A3 (UniProt P43003) | 0.025 | 0.017 | 0.194 | 0.053 | -0.169 | 0.001 | 0.007 | 0.012 | 0.05 | 0.163
RBM22 (UniProt Q9NW64) | -0.013 | -0.037 | -0.061 | -0.009 | -0.117 | 0.038 | -0.084 | -0.051 | 0 | 0.121
RPAIN isoform 8 (UniProt Q86UA6) | – | 0.205 | 0.085 | – | -0.03 | 0.048 | 0.083 | 0.009 | -0.035 | -0.002
SF3B5 (UniProt Q9BWJ5) | -0.088 | -0.04 | 0.319 | 0.051 | 0.023 | 0.199 | – | 0.107 | -0.104 | -0.002
RCOR3 isoform 3 (UniProt Q9P2K3) | 0.116 | 0.084 | – | -0.008 | 0.022 | -0.01 | -0.011 | 0.018 | -0.003 | 0.057
SAFB2 (UniProt K7EQU4) | – | – | -0.172 | – | – | -0.277 | – | – | – | –
S100A10 (UniProt P60903) | – | 0.122 | – | – | 0.194 | 0.052 | – | -0.096 | -0.042 | -0.013
RBMY1E (UniProt A6NEQ0) | -0.238 | – | – | 0.06 | – | -0.003 | -0.044 | – | -0.072 | -0.099
SEMG2 (UniProt Q02383) | – | 1.75 | 0.047 | – | 0.237 | -0.042 | – | -0.562 (active) | -0.071 | 0.06

Target | log2 fold change (erlotinib) | log2 fold change [1] | log2 fold change [2] | log2 fold change [3] | log2 fold change [4] | log2 fold change [5] | log2 fold change [6] | log2 fold change [7] | log2 fold change [8] | log2 fold change [9]
RBM26 isoform 3 (UniProt Q5T8P6) | – | 0.22 | – | – | -0.079 | – | – | -0.149 | – | –
SAMD4B (UniProt Q5PRF9) | -0.117 | – | -0.17 | -0.13 | – | 0.124 | -0.135 | – | 0.037 | 0.045
RPS3A (UniProt D6R9B6) | – | -0.359 | – | – | 0.198 | – | – | -0.243 | 0.303 | 0.034
RELA (UniProt Q04206) | – | 0.034 | 0.003 | -0.011 | -0.007 | 0.014 | -0.002 | 0.004 | -0.022 | 0.011
RPS19 (UniProt M0R2L9) | – | -0.054 | – | – | -0.246 | – | – | 0.732 | 0.522 | -0.095
SIK3 (UniProt H0Y4E8) | -0.074 | 0.045 | – | 0.094 | 0.074 | – | -0.163 | -0.099 | 0.051 | 0.15
RBM6 (UniProt P78332) | – | 0.019 | – | – | 0.036 | – | – | -0.1 | 0.048 | 0.018
SDCBP isoform 2 (UniProt O00560) | 0.157 | – | 0.007 | 0.159 | – | 0.009 | -0.299 | – | 0.249 | 0.096
RABGAP1L isoform 5 (UniProt Q5R372) | 0.114 | 0.043 | -0.076 | 0.089 | -0.007 | 0.045 | – | -0.097 | 0.023 | 0.016
RNF185 (UniProt Q96GF1) | -0.054 | -0.006 | – | 0.009 | 0.136 | 0.026 | 0.133 | -0.007 | 0.457 | -0.031
RICTOR isoform 3 (UniProt Q6R327) | 0.116 | 0.025 | -0.067 | 0.36 | -0.031 | – | – | -0.136 | 0.054 | -0.001
RPS3 (UniProt E9PJN9) | – | – | – | – | – | – | 0.203 | – | 0.021 | -0.151
RPS6KA5 (UniProt O75582) | 0.239 | – | -0.079 | -0.234 | – | – | -0.091 | – | – | –
RAD50, A0A494C0Y7 | – | -0.029 | – | – | 0.049 | -0.077 | -0.111 | 0.048 | -0.033 | 0.143
RPS6KA3 (UniProt P51812) | -0.024 | 0.08 | 0.018 | 0.072 | – | 0.061 | -0.043 | -0.345 (active) | -0.085 | -0.017
SDHAF4 (UniProt Q5VUM1) | 0 | 0.104 | 0.026 | 0.031 | 0.118 | 0.033 | – | -0.117 | 0.054 | 0.094
SCLT1 (UniProt Q96NL6) | – | – | – | – | – | -0.002 | – | – | -0.088 | 0.051
RUFY3 isoform 3 (UniProt Q7L099) | 0.019 | 0.012 | – | -0.03 | -0.028 | – | 0.011 | 0.065 | -0.075 | -0.07
SH2D1B (UniProt O14796) | -0.294 | -0.059 | -0.218 | -0.098 | 0.057 | – | -0.228 | -0.406 | -0.036 | 0.028
RAB3D (UniProt O95716) | -0.094 | 0.036 | – | -0.141 | -0.055 | 0.006 | -0.145 | -0.058 | 0.007 | 0.036
RMDN2 isoform 2 (UniProt Q96LZ7) | – | – | – | – | – | – | 0.088 | – | – | –
RNF220 isoform 3 (UniProt Q5VTB9) | -0.109 | -0.021 | – | 0.229 | -0.05 | – | – | -0.055 | – | –
RNF41 (UniProt Q9H4P4) | – | 0.043 | – | – | -0.074 | -0.146 | – | -0.002 | – | –
RNF26 (UniProt Q9BY78) | – | – | – | – | – | -0.08 | -0.073 | – | – | –
RNF2 (UniProt Q99496) | -0.014 | 0.116 | -0.013 | -0.231 | -0.057 | -0.004 | – | -0.053 | -0.103 | -0.006
SAP30 (UniProt O75446) | -0.04 | 0.061 | -0.069 | -0.027 | 0.018 | – | – | -0.13 | – | –
SDC3 (UniProt O75056) | – | -0.135 | -0.015 | – | 0.05 | – | – | -0.157 | -0.139 | 0.203
